Most compounds without a hit are left out; they make up all but 3.2% or so of the library.
MsrA act = activates bovine MsrA enzyme; purified bovine MsrA, absorbance read-out; activation, % at 10.6 µM; 0.3% of 360,000 active; in the data active means activation above about 7.5%;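 further: 0% = vehicle and 100% = reference activator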
DAGLB inhibitor = diacylglycerol lipase beta (human) inhibition | HEK293T DAGLB membrane lysate, EnzChek fluorogenic substrate | inhibition, % at 5.17 µM | 0.059% of 340,000 active | AID 504411; in the data active means inhibition above about 34%;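 further: 0% = enzyme with vehicle and 100% = wells lacking enzyme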
rCAG binder = molecules binding r(CAG) RNA repeats. r(CAG) RNA repeat, TO-PRO-1 dye displacement fluorescence. inhibition, % at 3 µM. 1.3% of 370,000 active. AID 651821;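 active means inhibition above the plate cutoff, the mean of all test compounds on that plate plus 3 SD, cut at about 35% in these data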;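 further: 0% = DMSO alone and 100% = 100 µM mitoxantrone as full dye displacement; higher means more dye released from RNA so lower well fluorescence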
NadD inh = blocks S. aureus nicotinate mononucleotide adenylyltransferase; purified NadD enzyme, colorimetric absorbance read-out; inhibition, % at 20 µM; 0.78% of 360,000 active; in the data active means inhibition above about 26%
MsrA inh = bovine MsrA inhibition; purified bovine MsrA, absorbance read-out; inhibition, % at 15.5 µM; 0.75% of 360,000 active; in the data active means inhibition above about 4.5%;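 further: 0% = vehicle wells with enzyme and 100% = reference inhibitor wells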
Pemphigus Ab inh = inhibitors of pemphigus antibody binding to human desmoglein-3 | DSG3-coupled beads, scFv-anti-DSG3-GFP binding, flow cytometry; stronger effect = lower value | 0.48% of 310,000 active | binding (percent of control), % at 10 µM | P32926;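 active means binding more than 3 SD below its plate's average and above zero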;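 further: hits lower antibody fragment binding to DSG3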
Target sequence (P32926 whole entry, looked up, the tested form may be a part): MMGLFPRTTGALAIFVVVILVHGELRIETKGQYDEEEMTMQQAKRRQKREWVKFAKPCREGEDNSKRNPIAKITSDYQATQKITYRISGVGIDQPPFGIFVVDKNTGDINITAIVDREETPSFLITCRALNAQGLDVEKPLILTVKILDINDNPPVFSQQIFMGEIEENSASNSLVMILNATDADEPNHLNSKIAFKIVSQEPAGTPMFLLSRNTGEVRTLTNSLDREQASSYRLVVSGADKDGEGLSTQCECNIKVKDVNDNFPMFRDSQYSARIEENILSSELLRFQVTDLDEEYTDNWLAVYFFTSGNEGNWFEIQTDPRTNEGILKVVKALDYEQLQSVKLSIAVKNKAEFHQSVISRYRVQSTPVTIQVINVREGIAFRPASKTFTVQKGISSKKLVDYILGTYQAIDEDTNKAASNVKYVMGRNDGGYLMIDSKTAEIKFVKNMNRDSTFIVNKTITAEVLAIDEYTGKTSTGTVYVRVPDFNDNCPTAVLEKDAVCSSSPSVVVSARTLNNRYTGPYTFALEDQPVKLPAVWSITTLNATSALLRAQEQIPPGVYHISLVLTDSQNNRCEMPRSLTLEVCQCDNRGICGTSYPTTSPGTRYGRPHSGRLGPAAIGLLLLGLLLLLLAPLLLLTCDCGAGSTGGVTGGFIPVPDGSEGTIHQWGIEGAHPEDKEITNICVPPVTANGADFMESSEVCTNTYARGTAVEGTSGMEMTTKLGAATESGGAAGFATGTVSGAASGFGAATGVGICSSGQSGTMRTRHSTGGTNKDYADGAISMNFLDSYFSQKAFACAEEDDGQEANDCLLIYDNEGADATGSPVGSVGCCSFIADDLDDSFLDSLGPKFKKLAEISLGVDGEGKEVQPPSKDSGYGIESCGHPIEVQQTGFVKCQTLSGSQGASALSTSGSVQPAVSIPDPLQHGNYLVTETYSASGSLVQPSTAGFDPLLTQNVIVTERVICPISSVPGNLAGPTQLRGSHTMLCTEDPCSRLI
An asterisk follows results filed as active; ? = inconclusive; / = no result given.

SMILES	MsrA act	DAGLB inhibitor	rCAG binder	NadD inh	MsrA inh	Pemphigus Ab inh
COc1ccc(-c2csc(Nc3ccccc3)[n+]2Cc2ccccc2)cc1	-2.6	-4.0	0.6	12.5	2.3	108.8
O=C1CS/C(=N/N=C/c2cccs2)N1Cc1ccc(F)cc1	-3.2	/	0.5	-4.5	1.3	70.0*
Nc1[nH]n2c(=O)c3c(nc2c1N=Nc1ccc(Cl)cc1)CCCC3	-2.5	4.0	16.5	31.8*	-0.5	89.3
Cc1ccc(Nc2nc3ccccc3n3cnnc23)cc1Cl	-11.7	-1.9	4.5	-1.2	0.5	104.0
O=C1NC(=Nc2ccccc2)S/C1=C\c1cccn1-c1ccccc1	0.6	1.9	13.3	37.9*	-0.2	105.4
O=C(O)c1ccc2c(c1)C(=O)N([C@H](Cc1cccc3ccccc13)C(=O)O)C2=O	-1.5	/	2.8	-5.3	0.4	/
C(=CCSc1ccccn1)CSc1ccccn1	/	/	-0.8	/	-1.1	/
C[C@@H]1CCCCO[C@@H](CN(C)C(=O)Nc2ccc3c(c2)OCO3)[C@@H](C)CN([C@H](C)CO)C(=O)c2cc(NC(=O)Nc3ccc(C(F)(F)F)cc3)ccc2O1	/	/	16.4	/	0.1	/
Cn1c(=O)c2ccccc2n2c(=S)[nH]nc12	1.9	3.0	2.4	10.3	-0.3	112.3
COc1ccc2c(c1)[C@@]1(OCCC=C[C@H]1C)C(=O)N2Cc1ccc(F)cc1	/	/	-0.5	/	3.1	/
CCN(CC)c1nc(N)c([N+](=O)[O-])c(NCCO)n1	-3.3	1.2	0.6	-0.8	4.7*	94.9
Cc1cccc(C)c1NC(=O)C1CCN(c2ncccn2)CC1	/	/	1.0	/	/	/
O=C(NCc1ccccc1)C(c1cccc2ccccc12)n1c(=O)c(-c2ccco2)nc2ccccc21 (stereo not drawn)	/	/	38.3*	/	0.0	/
C=C(C)C(=O)Nc1cccc(C2=NOC3(C2)C[C@@H](C(N)=O)N(C(=O)/C(C)=C/C)C3)c1 (stereo partly drawn)	-2.5	0.8	9.4	-9.9	1.4	89.1*
Cc1cccc2cc(CN(C(=O)c3cccc([N+](=O)[O-])c3)C(C)C)c(=O)[nH]c12	-9.2	2.5	2.1	1.4	-0.2	59.5*
Nc1ccc(N(CCO)CCO)cc1	-3.1	-1.7	-10.2	-2.3	0.0	93.7
CCCc1nc2sc3c(SCC(=O)NCc4ccco4)ncnc3c2c2c1CCC2	-3.3	1.9	-1.1	33.9*	-0.6	98.0
CO/N=C(/COc1ccc(F)cc1)c1ccc(OC)cc1	0.9	-17.1	-2.6	-6.5	1.1	71.9*
O=C(CCN1C(=O)/C(=C\c2ccccc2)SC1=S)NNC(=O)c1cccnc1	-5.9	0.7	1.0	3.7	-0.6	72.0*
CC1=C(C#N)C(=O)NC(=O)/C1=C\c1ccc(-c2cc(C)c(C)cc2[N+](=O)[O-])o1	-6.0	8.8	55.3*	14.2	9.0*	95.6
Cc1ccc(S(=O)(=O)CCC(=O)OCCOc2ccc(Br)cc2)cc1	-0.7	-1.2	2.0	-1.9	-0.6	95.0
Cn1c(=O)c2ccccc2n2c(CCl)nnc12	-14.7	-4.0	0.4	0.1	-1.1	26.6*
COc1cc(/C=C(/C#N)c2nc3ccccc3[nH]2)ccc1OCc1ccc(C(=O)O)o1	-4.0	0.1	40.0*	15.8	2.5	104.3
C=CCN1C(=O)/C(=C2/Sc3ccc(OC)cc3N2C)SC1=NCc1ccccc1	-2.5	0.7	-1.5	11.3	-1.2	99.6
CC(Sc1nnc(NC2CC2)s1)C(=O)Nc1ccc(N2CCOCC2)cc1 (stereo not drawn)	1.0	0.8	1.1	-2.7	1.1	100.3
SMILES	MsrA act	DAGLB inhibitor	rCAG binder	NadD inh	MsrA inh	Pemphigus Ab inh
CCN=c1scc(C)n1/N=C/c1cc(Br)c(O)c(OC)c1	-6.8	4.5	15.9	35.3*	3.1	/
Nc1c(C(=O)OCC2CCCO2)c2nc3ccccc3nc2n1-c1ccc2c(c1)OCCO2 (stereo not drawn)	/	/	3.7	/	1.3	/
Nc1cc(-c2ccc(Br)cc2)nn1S(=O)(=O)c1ccccc1	-1.1	-0.7	10.3	2.9	1.8	62.2*
O=C(CCn1nc(-c2ccc(Cl)cc2)c2ccccc2c1=O)NN1CCOCC1	-0.5	/	-5.4	9.4	-0.4	81.8*
Cc1ccc(CC(=O)N2CCN(S(=O)(=O)c3ccccc3)CC2)cc1C	-9.5	-1.2	-2.6	7.8	4.6*	101.8
C=CCNC(=O)CN(C(=O)c1csc2ccc(Cl)cc12)c1cccc(Br)c1	/	/	3.1	/	/	/
O=C(O)CN1C(=O)/C(=C\C(Br)=C\c2ccccc2)SC1=S	-6.8	-11.1	49.7*	1.8	1.5	99.2
COc1cc(NS(=O)(=O)c2ccc(NC(=O)/C(=C\c3ccccc3OC)NC(=O)c3ccccc3)cc2)nc(OC)n1	-2.2	6.1	63.1*	30.7*	0.9	100.1
COC(=O)c1ccccc1S(=O)(=O)N1CCC(C(=O)Nc2ccccc2N2CCOCC2)CC1	-2.9	0.0	-0.2	5.3	0.5	100.6
CCC1=NN2C(=N)/C(=C/c3ccc(OS(=O)(=O)c4ccccc4)cc3)C(=O)N=C2S1	1.6	2.9	/	34.4*	/	103.6
CC(C)Oc1ccc(S(=O)(=O)N2CCCCCC2)c2ccccc12	/	/	1.2	/	/	/
COc1ccc(CN2C(=O)C(CC(=O)NCCCCc3ccccc3)CC(C(=O)N3CCCCCC3)=C2C)cc1 (stereo not drawn)	-1.2	/	2.2	8.1	-0.2	/
CCc1ccc(/C=C2\SC(=S)N(CCCC(=O)N3CCCC3)C2=O)cc1	-0.8	-3.7	1.0	0.7	1.5	106.2
O=C(C1CC(=O)N(c2ccc3c(c2)OCCO3)C1)N1CCN(c2ccccc2O)CC1 (stereo not drawn)	-6.6	0.4	-2.4	3.7	-0.4	?
Cc1nc(SCc2nc3c([N+](=O)[O-])cccc3[nH]2)c2oc3ccccc3c2n1	-9.8	-3.4	/	13.6	/	31.8*
CCCOC(=O)CSc1nc(N)c(C#N)c(CC)c1C#N	1.2	-1.9	-4.0	-1.0	2.8	12.5*
O=C(O)c1cccc(COc2ccccc2Cl)c1	-1.0	-0.8	2.8	-8.5	-0.1	99.9
COc1ccc([C@@H]2CC=C(C(=O)O)[C@H](c3ccccc3)N2S(=O)(=O)c2ccccc2C)cc1	-2.3	2.8	35.8*	-2.3	-0.3	115.0
C[C@H]1C2CC(OC(=O)NCCCc3ccccc3)C(C2)[C@H]2CCCCN21 (stereo partly drawn)	/	/	0.8	/	/	/
COc1cc(/C=C2\SC(=S)N(NC(=O)c3cccnc3)C2=O)ccc1O	-1.8	0.5	-7.2	-3.0	1.3	98.2
CN(C(=O)COC(=O)CN1C(=O)c2cccc([N+](=O)[O-])c2C1=O)c1ccccc1	-9.0	-1.5	2.3	-1.7	1.2	77.2*
CCc1nnc(NC(=O)CSc2ccc(-c3ccc(-n4cccn4)cc3)nn2)s1	-8.9	0.8	1.5	13.6	-0.5	77.4*
Cc1ccc2nc(N/C(=N/S(=O)(=O)c3ccc(F)cc3)c3ccccc3)sc2c1	-2.8	10.5	27.1	7.7	1.1	109.1
O=C1CSC(=S)N1N=Cc1c(O)ccc2ccccc12	1.8	7.7	23.5	33.7*	0.8	94.1
O=C1CCN(CCCN2CCC(=O)NC2=S)C(=S)N1	-5.3	-6.4	1.0	-6.7	-0.3	109.3
